Not all results are given here.
CYP2C19 inhib – human CYP2C19 inhibition; P33261; CYP2C19 Supersomes, luciferin-H EGE luminescence, 30 min; inhibition, % at 5 µM; 21% of 96,000 active;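 active = CYP2C19 inhibition above a set limit at 5 µM in the primary screen, cut at about 50% in these data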;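 also: plate controls were negative control wells for no effect and 2.5 mM tranylcypromine positive control for full effect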
PostGolgi ctrl – inhibits growth of the yeast control strain; inhibition, % at 10 µM; 5% of 98,000 active; efflux-deficient yeast background strain, growth absorbance A615, 16 h
CYP2C9 act – CYP2C9 (human) activation; P11712; recombinant CYP2C9, luciferin-H conversion, luminescence; active compounds read high; factor 1 = untreated enzyme, 0 = blocked; activation factor at 5 µM; 1.4% of 96,000 active;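 active = activation factor of 2 or more for CYP2C9 at a 5 µM dose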;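 also: 0 = sulfaphenazole-blocked wells and 1 = vehicle-only wells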
Target sequence (P11712 whole entry, looked up): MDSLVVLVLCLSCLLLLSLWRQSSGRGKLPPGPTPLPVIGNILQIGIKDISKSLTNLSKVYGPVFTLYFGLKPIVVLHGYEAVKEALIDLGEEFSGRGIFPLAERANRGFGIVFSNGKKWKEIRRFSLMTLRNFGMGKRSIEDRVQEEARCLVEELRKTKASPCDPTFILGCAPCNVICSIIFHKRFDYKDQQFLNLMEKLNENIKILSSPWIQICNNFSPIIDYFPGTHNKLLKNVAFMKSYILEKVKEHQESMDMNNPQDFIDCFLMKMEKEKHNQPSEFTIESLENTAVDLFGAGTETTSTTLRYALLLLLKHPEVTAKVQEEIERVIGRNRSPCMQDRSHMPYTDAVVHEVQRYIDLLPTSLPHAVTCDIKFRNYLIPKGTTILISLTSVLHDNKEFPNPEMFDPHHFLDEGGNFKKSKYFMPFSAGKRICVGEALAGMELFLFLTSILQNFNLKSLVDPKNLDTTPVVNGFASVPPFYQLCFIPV
CYP2C9 inhib – human CYP2C9 inhibition; 20% of 96,000 active; CYP2C9 Supersomes, luciferin-H conversion, luminescence; inhibition, % at 5 µM;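 active = blocking of liver enzyme CYP2C9 beyond about 50% at 5 µM, limit read from the data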
CYP2C19 act – cytochrome P450 2C19 (human) activation; P33261; recombinant CYP2C19, luciferin-H EGE luminescence; active compounds read high; 0 = fully inhibited enzyme, 1 = untreated enzyme; activation factor at 5 µM; 96,000 tested, under 10 active; AID 1025;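 active = activation factor of at least 2 at 5 µM in the primary screen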;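 also: 0 = wells with 2.5 mM tranylcypromine and 1 = vehicle-only wells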
PostGolgi yeast – growth inhibition of a yeast mutant, post-Golgi transport screen; post-Golgi transport phenotypic cell assay; inhibition, % at 10 µM; 0.9% of 98,000 active;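 also: yeast cells grown in 1536-well plates; yeast grown about 18 h at 30C before absorbance read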
Numbers without * were called inactive. Rule as the data show it, unless noted: active = inhibition above about 30%; inactive = the rest.

How did CCn1c(SCc2ccc(C(=O)Nc3cc(C)cc(C)c3)cc2)nnc1-c1ccncc1 do in these assays?
CYP2C19 inhib: 44; PostGolgi ctrl: -4; CYP2C9 act: 0.6; CYP2C9 inhib: 42; CYP2C19 act: 0.6; PostGolgi yeast: 15

Results for CCC(=O)N/N=C(\C)CC(=O)Nc1ccc2ccccc2c1 ?
CYP2C19 inhib: 7; PostGolgi ctrl: 6; CYP2C9 act: 1.1; CYP2C9 inhib: -10; CYP2C19 act: 0.9; PostGolgi yeast: -4

How did COc1ccccc1NC(=O)COC(=O)[C@@H]1CCCN1C(=O)c1cccs1 do in these assays?
CYP2C19 inhib: 59*; PostGolgi ctrl: -11; CYP2C9 act: 0.9; CYP2C9 inhib: 8; CYP2C19 act: 0.4; PostGolgi yeast: 1

Results for Cc1cc(N2CCN(c3ccccc3)CC2)n2c(n1)nc1ccccc12 ?
CYP2C19 inhib: 50; PostGolgi ctrl: 25; CYP2C9 act: 0.3; CYP2C9 inhib: 67*; CYP2C19 act: 0.5; PostGolgi yeast: 13

Results for CCC(C)NC(=O)CSc1nc2n[nH]c(C)c2c(=N)n1-c1ccc(OC)cc1 (centres undefined) ?
CYP2C19 inhib: 5; PostGolgi ctrl: -1; CYP2C9 act: 1; CYP2C9 inhib: -4; CYP2C19 act: 0.9; PostGolgi yeast: -8

What do the screens show for `CCOC(=O)c1c(CC(C)C)csc1NC(C)=O`?
CYP2C19 inhib: 44; PostGolgi ctrl: 15; CYP2C9 act: 0.4; CYP2C9 inhib: 62*; CYP2C19 act: 0.6; PostGolgi yeast: -5

What do the screens show for `O=C(CCCCn1c(=O)c2ccccc2n(CC(=O)Nc2ccc(F)cc2)c1=O)NCc1ccco1`?
CYP2C19 inhib: 55*; PostGolgi ctrl: 12; CYP2C9 act: 0.2; CYP2C9 inhib: 81*; CYP2C19 act: 0.4; PostGolgi yeast: -8

Results for O=C(c1ccc2c(c1)OCO2)N1CCCN(C(=O)c2ccc3c(c2)OCO3)CC1 ?
CYP2C19 inhib: 23; PostGolgi ctrl: 2; CYP2C9 act: 0.3; CYP2C9 inhib: 74*; CYP2C19 act: 0.8; PostGolgi yeast: 0

What do the screens show for `CC1Oc2ccccc2N(Cc2ccccc2Cl)C1=O` (centres undefined)?
PostGolgi ctrl: 21; PostGolgi yeast: 4

What do the screens show for `COc1ccc(Nc2nc(N3CCCCC3)c3ccccc3n2)cc1`?
CYP2C19 inhib: 21; PostGolgi ctrl: 86*; CYP2C9 act: 0.9; CYP2C9 inhib: 7; CYP2C19 act: 0.8; PostGolgi yeast: 59*

Results for O=C1Nc2ccccc2C(O)(C(=O)NCc2ccc3c(c2)OCO3)N1c1ccc(Cl)c(Cl)c1 (centres undefined) ?
CYP2C19 inhib: -3; PostGolgi ctrl: 20; CYP2C9 act: 0.9; CYP2C9 inhib: 5; CYP2C19 act: 1; PostGolgi yeast: -19

How did CC(C)Cc1ccc(C(C)C(=O)OCC(=O)c2c[nH]c3ccccc23)cc1 (centres undefined) do in these assays?
CYP2C19 inhib: 12; PostGolgi ctrl: 12; CYP2C9 act: 0.6; CYP2C9 inhib: 40; CYP2C19 act: 0.9; PostGolgi yeast: -6

How did O=C(Oc1ccccc1Cl)c1ccccc1P(=O)(O)O do in these assays?
CYP2C19 inhib: -2; PostGolgi ctrl: 0; CYP2C9 act: 1.1; CYP2C9 inhib: -5; CYP2C19 act: 1; PostGolgi yeast: -5

What do the screens show for `CCOC(=O)Cn1c(=O)oc2cc(S(=O)(=O)NC3CCCc4ccccc43)ccc21` (centres undefined)?
CYP2C19 inhib: 24; PostGolgi ctrl: -4; CYP2C9 act: 0.8; CYP2C9 inhib: 19; CYP2C19 act: 0.8; PostGolgi yeast: 2

What do the screens show for `COc1cc(S(=O)(=O)NCc2ccccc2)ccc1F`?
CYP2C19 inhib: 98*; PostGolgi ctrl: 13; CYP2C9 act: 2.2*; CYP2C9 inhib: -119; CYP2C19 act: 0; PostGolgi yeast: 2

What do the screens show for `Cc1cc(C)n(-c2ncnc3sc4c(c23)CCCC4)n1`?
CYP2C19 inhib: 57*; PostGolgi ctrl: 8; CYP2C9 act: 0.9; CYP2C9 inhib: 13; CYP2C19 act: 0.4; PostGolgi yeast: -2

Results for COc1cccc(CN2CC(O)=C(c3nc(-c4ccc(Cl)cc4)cs3)C2=N)c1 ?
CYP2C19 inhib: 15; PostGolgi ctrl: -1; CYP2C9 act: 0.8; CYP2C9 inhib: 23; CYP2C19 act: 0.9; PostGolgi yeast: 5

How did CCOc1ccc(N2CC(C(=O)NCCCN3CCOCC3)CC2=O)cc1 (centres undefined) do in these assays?
CYP2C19 inhib: -12; PostGolgi ctrl: 0; CYP2C9 act: 1.3; CYP2C9 inhib: -30; CYP2C19 act: 1.1; PostGolgi yeast: -6

How did COc1ccc(-c2cc(CCCC(=O)N3CCN(c4ccc(OC)cc4)CC3)no2)cc1 do in these assays?
CYP2C19 inhib: 70*; PostGolgi ctrl: 13; CYP2C9 act: 0.3; CYP2C9 inhib: 71*; CYP2C19 act: 0.3; PostGolgi yeast: -5

How did COc1ccc(S(=O)(=O)N2CCCCCC2)cc1 do in these assays?
CYP2C19 inhib: 51*; PostGolgi ctrl: 1; CYP2C9 act: 1.1; CYP2C9 inhib: -12; CYP2C19 act: 0.5; PostGolgi yeast: 7

Results for COc1ccccc1-n1c(SCC(=O)NC2CCCC2)nc2cccnc21 ?
CYP2C19 inhib: 16; PostGolgi ctrl: 1; CYP2C9 act: 0.8; CYP2C9 inhib: 20; CYP2C19 act: 0.8; PostGolgi yeast: 4

Results for Cc1cc(=O)n2[nH]c(-c3ccc(C(C)(C)C)cc3)cc2n1 ?
CYP2C19 inhib: 45; PostGolgi ctrl: 5; CYP2C9 act: 1.1; CYP2C9 inhib: -11; CYP2C19 act: 0.5; PostGolgi yeast: 19

How did COC(=O)C1=C(C)NC(C)=C(C(=O)OC)C1c1cc2ccc(C)cc2[nH]c1=O do in these assays?
CYP2C19 inhib: 40; PostGolgi ctrl: 12; CYP2C9 act: 0.8; CYP2C9 inhib: 18; CYP2C19 act: 0.6; PostGolgi yeast: -8

What do the screens show for `O=C(Nc1ccc(C2CCCCC2)cc1)C1CCN(c2ncccn2)CC1`?
CYP2C19 inhib: -4; CYP2C9 act: 1.1; CYP2C9 inhib: -14; CYP2C19 act: 1

What do the screens show for `O=C(CCS(=O)(=O)c1ccc(Cl)cc1)OCC(=O)N1CCCCC1`?
CYP2C19 inhib: 9; PostGolgi ctrl: 0; CYP2C9 act: 0.9; CYP2C9 inhib: 6; CYP2C19 act: 0.9; PostGolgi yeast: -1

What do the screens show for `CC(C)(C)n1ncc2c(=O)n(CC(=O)N3CCN(c4ccccc4)CC3)cnc21`?
CYP2C19 inhib: -1; PostGolgi ctrl: 9; CYP2C9 act: 1; CYP2C9 inhib: 1; CYP2C19 act: 1; PostGolgi yeast: 1

Results for C=CCn1c(SCC(=O)N2CC(=O)Nc3ccccc32)nc2scc(-c3cccs3)c2c1=O ?
CYP2C19 inhib: 63*; PostGolgi ctrl: 25; CYP2C9 act: 0.2; CYP2C9 inhib: 83*; CYP2C19 act: 0.4; PostGolgi yeast: 0

How did Cc1cc(-c2nnc(SCC(=O)N3C(C)CCCC3C)o2)no1 (centres undefined) do in these assays?
CYP2C19 inhib: 56*; PostGolgi ctrl: 3; CYP2C9 act: 0.7; CYP2C9 inhib: 30; CYP2C19 act: 0.4; PostGolgi yeast: -4

Results for O=c1cc(CN2CCN(Cc3ccccc3)CC2)c2cc(Cl)ccc2o1 ?
CYP2C19 inhib: 20; PostGolgi ctrl: -1; CYP2C9 act: 1.1; CYP2C9 inhib: -8; CYP2C19 act: 0.8; PostGolgi yeast: 1

Screening data from PubChem.
